Reference: the supplement of paper PMC11732987, “Enantioselective OTUD7B fragment discovery through chemoproteomics screening and high-throughput optimisation” (Communications Chemistry, 2025)

Tests used:
Experiment in all cases: log2 ratio of Biotin-Ahx-Ub-VS probe labelling (fragment/DMSO); higher = less target engagement (more negative = stronger competition), active = hit call of the paper (q ≤ 0.05, log2 ratio ≤ -1)
Conditions in all cases: compound concentration: 200 uM; treatment time: 3 h
[1] = biological target: T1, USP42 (UniProt Q9H9J4)
T1 sequence (whole entry): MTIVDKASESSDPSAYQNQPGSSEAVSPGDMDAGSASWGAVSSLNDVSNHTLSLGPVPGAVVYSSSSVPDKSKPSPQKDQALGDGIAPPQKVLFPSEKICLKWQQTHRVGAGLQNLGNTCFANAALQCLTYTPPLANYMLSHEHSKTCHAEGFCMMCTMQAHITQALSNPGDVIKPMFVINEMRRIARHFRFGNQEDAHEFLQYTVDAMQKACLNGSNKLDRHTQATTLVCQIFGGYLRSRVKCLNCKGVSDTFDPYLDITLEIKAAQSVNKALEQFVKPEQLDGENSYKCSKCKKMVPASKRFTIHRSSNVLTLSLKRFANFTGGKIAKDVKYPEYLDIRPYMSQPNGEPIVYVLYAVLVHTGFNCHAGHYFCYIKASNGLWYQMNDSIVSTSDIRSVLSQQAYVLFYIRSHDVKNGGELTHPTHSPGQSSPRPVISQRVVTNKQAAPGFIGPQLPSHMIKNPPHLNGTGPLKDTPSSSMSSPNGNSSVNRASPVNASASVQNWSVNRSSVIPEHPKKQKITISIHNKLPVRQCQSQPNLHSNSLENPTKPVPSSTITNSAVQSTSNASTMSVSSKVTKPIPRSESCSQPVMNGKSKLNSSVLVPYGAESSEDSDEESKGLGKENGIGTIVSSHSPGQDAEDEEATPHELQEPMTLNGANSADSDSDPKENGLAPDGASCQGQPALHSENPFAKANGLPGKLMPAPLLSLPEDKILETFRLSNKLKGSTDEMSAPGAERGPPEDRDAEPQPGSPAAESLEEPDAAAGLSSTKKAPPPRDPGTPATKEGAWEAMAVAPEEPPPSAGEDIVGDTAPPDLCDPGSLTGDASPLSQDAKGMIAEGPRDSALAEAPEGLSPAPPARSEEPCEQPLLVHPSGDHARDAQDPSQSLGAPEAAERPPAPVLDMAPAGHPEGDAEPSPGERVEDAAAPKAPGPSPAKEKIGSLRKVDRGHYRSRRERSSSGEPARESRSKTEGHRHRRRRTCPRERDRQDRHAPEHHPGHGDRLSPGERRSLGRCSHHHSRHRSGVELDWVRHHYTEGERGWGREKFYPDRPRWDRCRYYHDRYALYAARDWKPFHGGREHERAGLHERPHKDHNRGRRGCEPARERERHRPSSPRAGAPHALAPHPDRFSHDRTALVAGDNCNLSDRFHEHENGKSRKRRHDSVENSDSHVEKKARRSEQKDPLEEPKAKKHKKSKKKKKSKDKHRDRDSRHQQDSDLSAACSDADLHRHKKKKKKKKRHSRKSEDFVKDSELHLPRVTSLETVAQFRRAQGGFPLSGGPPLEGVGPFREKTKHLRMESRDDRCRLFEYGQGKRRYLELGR
How it was run: (§1)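 Labelled DUBs were enriched with NeutrAvidin, digested with LysC and trypsin, and run by diaPASEF LC-MS/MS. The labelling used Biotin-Ahx-Ub-VS at 0.5 µM final for 1 h on HEK293T lysate (495 µg per sample) previously treated in triplicate with fragment at 200 µM or vehicle for 3 h. Values are average log2 fragment/vehicle ratios by unpaired t-test on global-median-normalised Spectronaut quantities of proteins with ≥2 unique peptides.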

[2] = biological target: USP46 (UniProt P62068)
How it was run: as §1

[3] = biological target: T2, USP47 (UniProt Q96K76)
T2 sequence (whole entry): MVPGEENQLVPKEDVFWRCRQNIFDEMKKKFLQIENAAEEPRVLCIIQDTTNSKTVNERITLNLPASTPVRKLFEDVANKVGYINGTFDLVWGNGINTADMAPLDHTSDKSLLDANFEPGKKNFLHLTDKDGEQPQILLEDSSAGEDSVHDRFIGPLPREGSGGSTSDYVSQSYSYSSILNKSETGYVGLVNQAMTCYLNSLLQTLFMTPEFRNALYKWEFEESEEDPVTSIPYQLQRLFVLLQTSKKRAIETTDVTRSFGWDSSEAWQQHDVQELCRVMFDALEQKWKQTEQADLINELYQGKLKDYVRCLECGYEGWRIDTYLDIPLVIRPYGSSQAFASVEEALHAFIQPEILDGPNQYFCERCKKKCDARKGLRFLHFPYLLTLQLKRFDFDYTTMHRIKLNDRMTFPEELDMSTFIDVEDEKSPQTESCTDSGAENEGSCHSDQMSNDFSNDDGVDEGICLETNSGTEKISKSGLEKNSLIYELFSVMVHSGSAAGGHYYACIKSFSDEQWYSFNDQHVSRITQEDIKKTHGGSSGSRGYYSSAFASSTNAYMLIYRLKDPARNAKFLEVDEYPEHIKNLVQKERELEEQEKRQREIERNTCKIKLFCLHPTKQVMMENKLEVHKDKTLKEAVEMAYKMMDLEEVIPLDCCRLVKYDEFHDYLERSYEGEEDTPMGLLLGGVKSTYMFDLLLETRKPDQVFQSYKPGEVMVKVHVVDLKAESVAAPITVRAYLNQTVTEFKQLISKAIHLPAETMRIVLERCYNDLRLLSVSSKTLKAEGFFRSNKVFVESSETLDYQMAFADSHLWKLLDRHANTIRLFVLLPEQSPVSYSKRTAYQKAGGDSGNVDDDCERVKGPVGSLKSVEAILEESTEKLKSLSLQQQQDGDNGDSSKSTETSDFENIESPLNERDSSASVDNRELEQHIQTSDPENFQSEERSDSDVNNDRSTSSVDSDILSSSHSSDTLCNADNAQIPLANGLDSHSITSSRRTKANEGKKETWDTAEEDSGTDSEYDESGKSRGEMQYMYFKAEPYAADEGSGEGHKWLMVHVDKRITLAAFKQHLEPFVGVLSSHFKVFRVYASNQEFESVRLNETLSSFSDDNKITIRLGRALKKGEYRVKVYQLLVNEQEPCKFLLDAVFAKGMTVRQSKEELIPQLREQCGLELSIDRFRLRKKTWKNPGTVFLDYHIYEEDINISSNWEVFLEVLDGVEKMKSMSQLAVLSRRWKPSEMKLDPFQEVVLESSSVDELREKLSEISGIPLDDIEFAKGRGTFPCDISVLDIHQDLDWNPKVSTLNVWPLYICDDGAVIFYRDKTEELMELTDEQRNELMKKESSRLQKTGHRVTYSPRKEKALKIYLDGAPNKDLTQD
How it was run: as §1

[4] = biological target: T3, USP48 (UniProt Q86UV5)
T3 sequence (whole entry): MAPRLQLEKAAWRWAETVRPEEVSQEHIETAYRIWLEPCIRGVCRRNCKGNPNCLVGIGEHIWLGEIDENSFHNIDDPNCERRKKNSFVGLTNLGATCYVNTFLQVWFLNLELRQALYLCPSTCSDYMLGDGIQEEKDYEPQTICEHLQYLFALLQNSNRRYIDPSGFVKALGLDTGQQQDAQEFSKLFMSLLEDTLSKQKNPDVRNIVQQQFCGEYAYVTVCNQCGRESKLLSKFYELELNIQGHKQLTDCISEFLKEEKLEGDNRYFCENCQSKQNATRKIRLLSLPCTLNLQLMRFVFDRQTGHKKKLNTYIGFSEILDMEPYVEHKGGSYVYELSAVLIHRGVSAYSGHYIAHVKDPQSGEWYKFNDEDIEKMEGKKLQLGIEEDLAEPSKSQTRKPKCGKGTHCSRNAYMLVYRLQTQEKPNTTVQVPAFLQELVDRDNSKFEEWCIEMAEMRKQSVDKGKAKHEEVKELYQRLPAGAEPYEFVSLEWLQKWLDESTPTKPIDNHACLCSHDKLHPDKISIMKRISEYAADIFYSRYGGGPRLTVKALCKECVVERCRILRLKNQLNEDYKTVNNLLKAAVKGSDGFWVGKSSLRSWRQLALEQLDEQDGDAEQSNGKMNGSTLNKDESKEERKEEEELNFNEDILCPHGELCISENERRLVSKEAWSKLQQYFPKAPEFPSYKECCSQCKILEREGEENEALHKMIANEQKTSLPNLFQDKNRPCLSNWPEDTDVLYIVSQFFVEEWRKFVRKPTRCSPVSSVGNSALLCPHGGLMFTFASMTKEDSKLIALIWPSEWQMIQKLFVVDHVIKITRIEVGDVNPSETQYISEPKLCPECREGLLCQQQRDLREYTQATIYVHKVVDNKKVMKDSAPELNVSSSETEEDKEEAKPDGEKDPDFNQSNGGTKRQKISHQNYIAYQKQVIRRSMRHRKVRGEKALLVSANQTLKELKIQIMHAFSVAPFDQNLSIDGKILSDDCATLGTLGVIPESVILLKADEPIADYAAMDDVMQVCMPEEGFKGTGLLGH
How it was run: as §1

[5] = biological target: T4, USP5 (UniProt P45974)
T4 sequence (whole entry): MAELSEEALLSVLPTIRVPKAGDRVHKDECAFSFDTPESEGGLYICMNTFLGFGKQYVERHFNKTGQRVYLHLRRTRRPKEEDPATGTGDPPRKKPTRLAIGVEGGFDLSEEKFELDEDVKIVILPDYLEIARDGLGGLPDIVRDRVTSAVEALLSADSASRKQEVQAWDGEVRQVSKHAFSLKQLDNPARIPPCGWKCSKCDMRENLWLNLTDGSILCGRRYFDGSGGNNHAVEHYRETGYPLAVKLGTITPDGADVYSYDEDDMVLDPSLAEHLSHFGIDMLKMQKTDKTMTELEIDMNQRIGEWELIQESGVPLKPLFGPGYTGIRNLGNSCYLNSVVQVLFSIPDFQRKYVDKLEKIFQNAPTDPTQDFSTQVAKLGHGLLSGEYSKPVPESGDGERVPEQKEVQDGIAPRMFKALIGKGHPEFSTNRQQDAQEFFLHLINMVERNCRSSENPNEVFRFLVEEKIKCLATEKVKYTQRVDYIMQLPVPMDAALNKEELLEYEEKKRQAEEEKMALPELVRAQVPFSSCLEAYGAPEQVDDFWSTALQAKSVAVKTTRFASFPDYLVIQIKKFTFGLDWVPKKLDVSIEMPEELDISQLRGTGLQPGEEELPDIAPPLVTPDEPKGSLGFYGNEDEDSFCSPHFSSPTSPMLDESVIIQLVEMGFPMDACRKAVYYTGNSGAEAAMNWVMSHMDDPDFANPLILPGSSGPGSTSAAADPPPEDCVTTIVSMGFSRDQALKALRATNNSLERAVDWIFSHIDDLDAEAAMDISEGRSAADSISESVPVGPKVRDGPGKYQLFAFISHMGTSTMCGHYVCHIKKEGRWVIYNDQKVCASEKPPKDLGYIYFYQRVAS
How it was run: as §1

[6] = biological target: USP54 (UniProt Q70EL1)
How it was run: as §1

[7] = biological target: USP7 (UniProt Q93009)
How it was run: as §1

[8] = biological target: T5, USP8 (UniProt P40818)
T5 sequence (whole entry): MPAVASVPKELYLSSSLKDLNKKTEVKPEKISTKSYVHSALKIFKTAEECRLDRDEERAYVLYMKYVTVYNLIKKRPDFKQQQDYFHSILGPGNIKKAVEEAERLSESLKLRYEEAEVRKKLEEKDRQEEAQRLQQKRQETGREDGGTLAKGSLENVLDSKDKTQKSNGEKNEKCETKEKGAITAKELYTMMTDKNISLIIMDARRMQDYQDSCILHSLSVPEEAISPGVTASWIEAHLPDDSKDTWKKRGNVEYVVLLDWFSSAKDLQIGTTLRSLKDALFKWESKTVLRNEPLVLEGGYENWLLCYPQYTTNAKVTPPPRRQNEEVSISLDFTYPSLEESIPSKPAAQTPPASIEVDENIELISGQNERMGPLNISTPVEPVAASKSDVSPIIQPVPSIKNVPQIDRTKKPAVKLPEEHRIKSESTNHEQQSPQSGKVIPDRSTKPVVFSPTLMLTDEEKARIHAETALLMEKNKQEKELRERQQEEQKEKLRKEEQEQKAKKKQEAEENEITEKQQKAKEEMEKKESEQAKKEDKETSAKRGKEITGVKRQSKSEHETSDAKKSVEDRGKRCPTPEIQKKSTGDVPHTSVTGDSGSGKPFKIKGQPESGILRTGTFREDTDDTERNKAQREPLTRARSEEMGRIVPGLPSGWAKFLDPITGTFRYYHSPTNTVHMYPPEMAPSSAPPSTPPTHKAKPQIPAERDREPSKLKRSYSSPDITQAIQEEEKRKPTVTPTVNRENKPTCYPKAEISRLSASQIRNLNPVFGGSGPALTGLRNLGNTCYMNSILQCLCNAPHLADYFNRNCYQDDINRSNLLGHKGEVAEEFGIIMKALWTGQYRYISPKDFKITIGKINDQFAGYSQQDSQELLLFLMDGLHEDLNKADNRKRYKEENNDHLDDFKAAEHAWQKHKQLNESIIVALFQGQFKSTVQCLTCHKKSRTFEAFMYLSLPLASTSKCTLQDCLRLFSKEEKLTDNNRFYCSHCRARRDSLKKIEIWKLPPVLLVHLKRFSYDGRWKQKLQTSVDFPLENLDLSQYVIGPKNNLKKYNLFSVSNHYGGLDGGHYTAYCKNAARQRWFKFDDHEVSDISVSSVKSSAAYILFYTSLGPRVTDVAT
How it was run: as §1

[9] = biological target: USP9X (UniProt Q93008)
How it was run: as §1

[10] = biological target: UniProt O00487
How it was run: as §1

Measured: log2 ratio of Biotin-Ahx-Ub-VS probe labelling

Sequence of UniProt O00487 (O00487 whole entry): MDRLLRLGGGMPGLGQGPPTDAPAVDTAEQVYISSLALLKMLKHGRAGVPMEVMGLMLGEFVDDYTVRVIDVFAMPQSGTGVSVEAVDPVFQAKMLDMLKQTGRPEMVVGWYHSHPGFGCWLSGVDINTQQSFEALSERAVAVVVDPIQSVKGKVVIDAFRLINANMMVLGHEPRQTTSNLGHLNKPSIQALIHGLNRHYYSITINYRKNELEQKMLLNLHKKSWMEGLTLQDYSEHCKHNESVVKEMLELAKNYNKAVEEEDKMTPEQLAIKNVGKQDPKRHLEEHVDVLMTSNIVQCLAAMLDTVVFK
Sequence of USP7 (Q93009 whole entry, looked up): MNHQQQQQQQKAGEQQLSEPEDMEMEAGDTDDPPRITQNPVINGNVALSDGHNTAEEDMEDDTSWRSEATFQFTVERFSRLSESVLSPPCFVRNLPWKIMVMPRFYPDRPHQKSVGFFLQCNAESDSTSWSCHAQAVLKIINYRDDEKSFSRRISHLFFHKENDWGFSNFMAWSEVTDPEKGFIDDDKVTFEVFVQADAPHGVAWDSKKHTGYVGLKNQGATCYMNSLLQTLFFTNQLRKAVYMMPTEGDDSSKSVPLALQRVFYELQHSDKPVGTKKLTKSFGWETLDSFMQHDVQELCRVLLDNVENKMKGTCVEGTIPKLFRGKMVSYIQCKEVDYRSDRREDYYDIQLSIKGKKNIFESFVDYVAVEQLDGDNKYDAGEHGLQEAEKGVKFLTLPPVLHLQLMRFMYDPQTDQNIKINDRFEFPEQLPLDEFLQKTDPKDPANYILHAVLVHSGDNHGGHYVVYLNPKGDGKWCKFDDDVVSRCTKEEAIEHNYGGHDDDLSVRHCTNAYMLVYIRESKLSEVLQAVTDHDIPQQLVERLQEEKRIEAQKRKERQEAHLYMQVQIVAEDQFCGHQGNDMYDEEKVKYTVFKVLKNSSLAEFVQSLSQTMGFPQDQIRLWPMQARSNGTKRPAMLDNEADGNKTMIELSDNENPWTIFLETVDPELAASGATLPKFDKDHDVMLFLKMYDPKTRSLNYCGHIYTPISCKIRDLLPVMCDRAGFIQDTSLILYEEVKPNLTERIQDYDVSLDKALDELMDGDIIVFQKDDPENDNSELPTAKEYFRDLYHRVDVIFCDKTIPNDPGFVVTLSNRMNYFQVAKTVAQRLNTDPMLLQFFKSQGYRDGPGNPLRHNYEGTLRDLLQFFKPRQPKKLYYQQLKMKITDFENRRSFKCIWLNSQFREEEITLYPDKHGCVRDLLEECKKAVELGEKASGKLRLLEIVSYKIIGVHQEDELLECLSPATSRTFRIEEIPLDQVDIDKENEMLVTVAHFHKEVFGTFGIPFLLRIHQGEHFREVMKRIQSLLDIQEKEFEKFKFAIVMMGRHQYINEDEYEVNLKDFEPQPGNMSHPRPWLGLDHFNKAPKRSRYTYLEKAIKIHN
Sequence of USP9X (Q93008 whole entry): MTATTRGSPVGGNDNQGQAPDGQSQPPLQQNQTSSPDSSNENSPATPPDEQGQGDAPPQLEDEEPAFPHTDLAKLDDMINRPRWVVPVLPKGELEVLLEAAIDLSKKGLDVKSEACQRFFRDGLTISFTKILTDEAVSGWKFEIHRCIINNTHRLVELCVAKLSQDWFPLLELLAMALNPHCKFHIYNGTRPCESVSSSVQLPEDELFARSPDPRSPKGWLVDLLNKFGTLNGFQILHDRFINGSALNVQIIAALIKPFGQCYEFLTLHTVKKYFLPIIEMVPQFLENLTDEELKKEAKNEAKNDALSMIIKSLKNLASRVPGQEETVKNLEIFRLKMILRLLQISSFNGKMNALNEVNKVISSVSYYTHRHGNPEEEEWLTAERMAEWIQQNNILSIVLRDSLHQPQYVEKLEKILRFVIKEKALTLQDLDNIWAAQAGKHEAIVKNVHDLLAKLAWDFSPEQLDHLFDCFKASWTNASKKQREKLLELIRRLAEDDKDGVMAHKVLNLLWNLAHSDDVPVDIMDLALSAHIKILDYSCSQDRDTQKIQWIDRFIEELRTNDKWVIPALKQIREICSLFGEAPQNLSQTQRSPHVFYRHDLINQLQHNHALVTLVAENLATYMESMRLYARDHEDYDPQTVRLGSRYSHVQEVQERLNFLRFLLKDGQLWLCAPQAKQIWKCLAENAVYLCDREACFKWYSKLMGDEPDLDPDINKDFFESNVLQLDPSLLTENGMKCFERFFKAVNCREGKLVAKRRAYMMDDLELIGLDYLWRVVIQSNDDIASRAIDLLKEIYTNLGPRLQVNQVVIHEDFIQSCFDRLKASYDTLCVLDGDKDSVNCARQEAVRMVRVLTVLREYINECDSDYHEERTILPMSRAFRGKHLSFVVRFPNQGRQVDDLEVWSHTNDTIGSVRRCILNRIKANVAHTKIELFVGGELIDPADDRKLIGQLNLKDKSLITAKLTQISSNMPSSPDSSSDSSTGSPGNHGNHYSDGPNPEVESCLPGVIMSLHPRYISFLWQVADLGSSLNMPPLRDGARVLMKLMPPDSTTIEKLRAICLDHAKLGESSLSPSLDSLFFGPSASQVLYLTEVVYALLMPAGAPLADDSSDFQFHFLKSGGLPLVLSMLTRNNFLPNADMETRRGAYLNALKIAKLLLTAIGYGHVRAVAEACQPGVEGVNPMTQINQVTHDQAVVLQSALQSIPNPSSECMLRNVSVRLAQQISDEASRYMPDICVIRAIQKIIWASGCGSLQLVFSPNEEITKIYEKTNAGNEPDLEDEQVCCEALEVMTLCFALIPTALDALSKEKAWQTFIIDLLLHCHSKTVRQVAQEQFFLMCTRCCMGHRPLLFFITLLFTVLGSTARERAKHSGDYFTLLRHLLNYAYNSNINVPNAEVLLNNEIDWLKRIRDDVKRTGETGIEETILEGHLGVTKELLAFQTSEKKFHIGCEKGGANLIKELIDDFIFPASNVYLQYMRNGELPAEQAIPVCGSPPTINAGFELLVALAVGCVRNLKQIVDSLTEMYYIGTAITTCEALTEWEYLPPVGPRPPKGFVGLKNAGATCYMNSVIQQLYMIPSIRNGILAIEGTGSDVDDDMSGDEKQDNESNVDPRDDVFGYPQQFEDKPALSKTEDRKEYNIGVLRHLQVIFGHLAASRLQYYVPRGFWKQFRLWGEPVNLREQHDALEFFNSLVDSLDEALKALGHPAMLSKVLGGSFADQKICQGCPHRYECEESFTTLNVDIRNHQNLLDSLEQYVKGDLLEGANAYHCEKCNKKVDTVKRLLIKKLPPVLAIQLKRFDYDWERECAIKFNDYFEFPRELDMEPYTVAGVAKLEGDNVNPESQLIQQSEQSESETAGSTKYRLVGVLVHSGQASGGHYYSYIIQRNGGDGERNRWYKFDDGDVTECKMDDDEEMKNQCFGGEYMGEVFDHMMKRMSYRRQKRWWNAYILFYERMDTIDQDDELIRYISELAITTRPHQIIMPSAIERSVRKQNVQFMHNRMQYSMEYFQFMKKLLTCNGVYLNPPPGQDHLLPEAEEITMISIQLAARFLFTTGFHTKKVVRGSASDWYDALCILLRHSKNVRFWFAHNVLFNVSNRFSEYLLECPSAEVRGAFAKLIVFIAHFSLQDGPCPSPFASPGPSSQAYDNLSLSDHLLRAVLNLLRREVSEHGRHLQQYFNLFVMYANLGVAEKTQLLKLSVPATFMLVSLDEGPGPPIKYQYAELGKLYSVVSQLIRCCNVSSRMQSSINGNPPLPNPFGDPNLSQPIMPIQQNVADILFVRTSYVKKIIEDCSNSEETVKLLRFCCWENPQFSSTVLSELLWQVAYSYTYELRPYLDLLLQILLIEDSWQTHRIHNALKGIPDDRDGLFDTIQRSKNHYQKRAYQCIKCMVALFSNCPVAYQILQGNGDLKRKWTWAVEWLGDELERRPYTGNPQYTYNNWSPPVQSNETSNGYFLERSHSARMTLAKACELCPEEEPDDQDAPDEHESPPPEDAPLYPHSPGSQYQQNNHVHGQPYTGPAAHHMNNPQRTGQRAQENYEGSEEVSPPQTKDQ
Sequence of USP46 (P62068 whole entry): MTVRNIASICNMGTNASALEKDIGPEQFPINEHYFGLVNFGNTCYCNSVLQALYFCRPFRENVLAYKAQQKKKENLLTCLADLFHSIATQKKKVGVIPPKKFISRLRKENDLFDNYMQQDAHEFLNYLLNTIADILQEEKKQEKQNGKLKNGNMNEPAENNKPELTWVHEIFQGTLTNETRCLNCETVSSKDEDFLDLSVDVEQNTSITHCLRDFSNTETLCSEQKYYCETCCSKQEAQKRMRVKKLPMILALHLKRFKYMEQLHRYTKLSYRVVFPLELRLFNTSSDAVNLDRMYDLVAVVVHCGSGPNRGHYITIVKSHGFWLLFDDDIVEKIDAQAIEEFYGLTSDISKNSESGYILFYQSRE

O=C(CCl)N1CCOCCC1c1ccccc1 (stereo not given)
inactive: [1] 0.345 | [2] -0.0581 | [3] -0.596 | [4] 0.0099 | [5] 0.135 | [6] 0.504 | [7] -0.526 | [8] -0.109 | [9] -0.168 | [10] -0.00106
